In PubChem BioAssay (NCI):
This is part of a sample that, as a whole, favours compounds with a hit. Of some 79,000 tested, about 15% had one in any assay. Calls of active or inactive are those of the source. No stated cut-off is given here; in the data, active means growth inhibition above about 70%; inactive means the rest.

What was measured:
[1] = NCI Yeast Anticancer Drug Screen. Data for the rad52 strain (AID 147);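 further: 0% = growth of vehicle-treated control cultures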; conditions: S. cerevisiae rad52 mutant growth inhibition, stronger effect = higher value
Procedure, shortened: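 Read-out: growth inhibition versus vehicle-treated controls. Cells were a DNA repair-deficient yeast strain treated with compounds.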

[2] = NCI Yeast Anticancer Drug Screen. Data for the rad50EPP+ strain (AID 151);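 further: 0% = growth of vehicle-treated control cultures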; conditions: S. cerevisiae rad50 mutant strain, stronger effect = higher value
Procedure, shortened: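 Growth inhibition read against vehicle controls in rad50EPP+ yeast, a strain altered in DNA damage repair, after compound exposure.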

[3] = NCI Yeast Anticancer Drug Screen. Data for the mgt1 strain (AID 153); conditions: S. cerevisiae mgt1 mutant growth inhibition, stronger effect = higher value
Procedure, shortened: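 mgt1 yeast grown with test compound; read-out is growth inhibition versus vehicle-treated cultures.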

[4] = NCI Yeast Anticancer Drug Screen. Data for the rad50 strain (AID 155);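 further: 0% = growth of vehicle-only cultures of the same strain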; conditions: S. cerevisiae rad50 strain growth inhibition, stronger effect = higher value
Procedure, shortened: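 Vehicle-treated cultures provide the reference for the growth inhibition reported for compound-exposed, repair-deficient yeast.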

[5] = NCI Yeast Anticancer Drug Screen. Data for the mec2-1 strain (AID 157); conditions: S. cerevisiae mec2-1 strain, stronger effect = higher value
Procedure, shortened: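 Yeast mec2-1 mutant treated with compound. Readout: growth inhibition vs vehicle controls.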

[6] = NCI Yeast Anticancer Drug Screen. Data for the rad14 strain (AID 159);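 further: 0% = growth of vehicle-treated control cultures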; conditions: S. cerevisiae rad14 strain growth inhibition, stronger effect = higher value
Procedure, shortened: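 Inhibition of growth is reported for a repair-deficient yeast mutant following compound treatment, calculated relative to cultures that received vehicle.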

[7] = NCI Yeast Anticancer Drug Screen. Data for the sgs1 mgt1 strain (AID 161);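 further: 0% = growth of cultures given vehicle only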; conditions: S. cerevisiae sgs1 mgt1 strain, stronger effect = higher value
Procedure, shortened: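 Inhibition of yeast growth, normalised to vehicle-treated controls, is reported for a strain bearing genetic alterations in DNA damage repair.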

[8] = NCI Yeast Anticancer Drug Screen. Data for the CLN2oe strain (AID 163);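 further: 0% = growth of vehicle-only control cultures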; conditions: S. cerevisiae CLN2oe strain, stronger effect = higher value
Procedure, shortened: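 Read-out: yeast growth inhibition, expressed relative to vehicle-only controls. The strain bears an engineered cell-cycle alteration.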

[9] = NCI Yeast Anticancer Drug Screen. Data for the cln2 rad14 strain (AID 165);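 further: 0% = growth equal to vehicle treated cultures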; conditions: S. cerevisiae cln2 rad14 strain, stronger effect = higher value
Procedure, shortened: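 cln2 rad14 yeast strain; compound exposure; growth inhibition read vs vehicle controls.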

[10] = NCI Yeast Anticancer Drug Screen. Data for the bub3 strain (AID 167); conditions: S. cerevisiae bub3 mutant strain, stronger effect = higher value
Procedure, shortened: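 Mutant yeast screening strain plus compound; vehicle-treated cultures serve as the 0% inhibition reference.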

[11] = NCI Yeast Anticancer Drug Screen. Data for the wt2 strain (AID 169); conditions: S. cerevisiae wt2 strain growth inhibition, stronger effect = higher value
Procedure, shortened: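 Read-out: growth inhibition versus vehicle-treated control cultures after compound exposure of the yeast strain.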

[12] = NCI Yeast Anticancer Drug Screen. Data for the mlh1 strain (AID 171);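 further: 0% = growth of vehicle-treated control cultures of the same strain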; conditions: S. cerevisiae mlh1 strain growth inhibition, stronger effect = higher value
Procedure, shortened: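 Read-out: growth inhibition versus vehicle controls. Strain: engineered yeast with a defined DNA repair or cell cycle defect, compound-treated.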

[13] = NCI Yeast Anticancer Drug Screen. Data for the sgs1 strain (AID 173);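 further: 0% = growth of vehicle-only control cultures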; conditions: S. cerevisiae sgs1 mutant, stronger effect = higher value
Procedure, shortened: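 Read-out: yeast growth inhibition relative to vehicle controls, following compound exposure of a strain with a defined DNA repair/cell cycle alteration.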

[14] = NCI Yeast Anticancer Drug Screen. Data for the mlh1 rad18 strain (AID 175); conditions: S. cerevisiae mlh1 rad18 strain growth inhibition, stronger effect = higher value
Procedure, shortened: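 Yeast w/ defined DNA-repair lesions; compound exposure; growth vs vehicle controls → % inhibition.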

[15] = NCI Yeast Anticancer Drug Screen. Data for the rad18 strain (AID 177); conditions: S. cerevisiae rad18 mutant growth inhibition, stronger effect = higher value
Procedure, shortened: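 Readout: growth inhibition vs vehicle controls. Cells: genetically altered yeast strain, DNA repair defect.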

[16] = NCI Yeast Anticancer Drug Screen. Data for the wt1 strain (AID 149);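 further: 0% = growth of vehicle-treated wt1 cultures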; conditions: S. cerevisiae wt1 strain (SPY 50644) growth inhibition, stronger effect = higher value
Procedure, shortened: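 Each compound is tested on wt1 yeast and the loss of growth versus vehicle gives the inhibition value.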

[17] = at 5.0 µM (retest, dose inferred, filed as 0.5)
[18] = at 50.0 µM (retest, dose inferred, filed as 5.0)

Measured: growth inhibition

Clc1nc(Cl)nc(Nc2cccc3ccccc23)n1
inactive: [1]; at 1.2 µM 13% | [1]; at 3.7 µM 32% | [1]; at 11.0 µM 64% | [2]; at 1.2 µM 21% | [2]; at 3.7 µM 50% | [2]; at 11.0 µM 49% | [3]; at 1.2 µM 18% | [3]; at 3.7 µM 26% | [3]; at 11.0 µM 54% | [4]; at 1.2 µM 4% | [4]; at 3.7 µM 21% | [4]; [17] 29% | [4]; at 11.0 µM 52% | [5]; at 1.2 µM 23% | [5]; at 3.7 µM 42% | [5]; [17] 10% | [5]; at 11.0 µM 58% | [6]; at 1.2 µM -4% | [6]; at 3.7 µM 15% | [6]; at 11.0 µM 48% | [7]; [17] 19% | [7]; [18] 39% | [8]; at 1.2 µM 26% | [8]; at 3.7 µM 31% | [8]; at 11.0 µM 51% | [9]; [17] 44% | [10]; at 1.2 µM 33% | [10]; at 3.7 µM 45% | [10]; [17] 64% | [11]; at 1.2 µM -12% | [11]; at 3.7 µM 15% | [11]; at 11.0 µM 51% | [12]; at 1.2 µM 27% | [12]; at 3.7 µM 51% | [13]; at 1.2 µM 31% | [13]; at 3.7 µM 47% | [14]; [17] 69% | [15]; at 1.2 µM 11% | [15]; at 3.7 µM 14% | [15]; at 11.0 µM 50%
active: [1]; at 33.0 µM 93% | [1]; at 100.0 µM 98% | [2]; at 33.0 µM 85% | [2]; at 100.0 µM 95% | [3]; at 33.0 µM 95% | [3]; at 100.0 µM 98% | [4]; at 33.0 µM 93% | [4]; [18] 92% | [4]; at 50.0 µM 86.9% | [4]; at 100.0 µM 97% | [5]; at 33.0 µM 97% | [5]; [18] 96% | [5]; at 50.0 µM 90% | [5]; at 100.0 µM 98% | [6]; at 33.0 µM 95% | [6]; at 100.0 µM 98% | [7]; at 50.0 µM 86.7% | [8]; at 33.0 µM 94% | [8]; at 100.0 µM 99% | [9]; [18] 95% | [9]; at 50.0 µM 71.4% | [10]; at 11.0 µM 80% | [10]; at 33.0 µM 96% | [10]; [18] 97% | [10]; at 50.0 µM 86.2% | [10]; at 100.0 µM 99% | [11]; at 33.0 µM 93% | [11]; at 100.0 µM 98% | [12]; at 11.0 µM 85% | [12]; at 33.0 µM 97% | [12]; at 100.0 µM 98% | [13]; at 11.0 µM 77% | [13]; at 33.0 µM 96% | [13]; at 100.0 µM 98% | [14]; [18] 94% | [14]; at 50.0 µM 80.3% | [15]; at 33.0 µM 91% | [15]; at 100.0 µM 98%

COc1cc(C2C3=C(COC3=O)Oc3cc4c(cc32)OCO4)cc(OC)c1O (stereo unspecified)
active: [1]; at 1.2 µM 90% | [1]; at 3.7 µM 86% | [1]; at 11.0 µM 93% | [1]; at 33.0 µM 93% | [1]; at 100.0 µM 94% | [4]; at 1.2 µM 88% | [4]; at 3.7 µM 88% | [4]; at 11.0 µM 92% | [4]; at 33.0 µM 92% | [4]; [18] 97% | [4]; at 50.0 µM 70% | [4]; at 100.0 µM 93% | [14]; at 50.0 µM 72.7%
inactive: [16]; at 1.2 µM 1% | [16]; at 3.7 µM 2% | [16]; at 11.0 µM 3% | [16]; at 33.0 µM 6% | [16]; at 100.0 µM 8% | [3]; at 1.2 µM 0% | [3]; at 3.7 µM -2% | [3]; at 11.0 µM 15% | [3]; at 33.0 µM -2% | [3]; at 100.0 µM 7% | [4]; [17] 14% | [5]; at 1.2 µM 12% | [5]; at 3.7 µM 7% | [5]; [17] -24% | [5]; at 11.0 µM 18% | [5]; at 33.0 µM 25% | [5]; [18] 39% | [5]; at 50.0 µM 59.1% | [5]; at 100.0 µM 29% | [6]; at 1.2 µM 5% | [6]; at 3.7 µM 5% | [6]; at 11.0 µM 16% | [6]; at 33.0 µM 12% | [6]; at 100.0 µM 15% | [7]; [17] -3% | [7]; [18] 47% | [7]; at 50.0 µM 36.7% | [8]; at 1.2 µM 0% | [8]; at 3.7 µM -3% | [8]; at 11.0 µM 5% | [8]; at 33.0 µM 17% | [8]; at 100.0 µM 21% | [9]; [17] 8% | [9]; [18] 51% | [9]; at 50.0 µM 55.1% | [10]; at 1.2 µM 1% | [10]; at 3.7 µM -1% | [10]; [17] -18% | [10]; at 11.0 µM 14% | [10]; at 33.0 µM 10% | [10]; [18] 9% | [10]; at 50.0 µM 23.3% | [10]; at 100.0 µM 13% | [11]; at 1.2 µM 2% | [11]; at 3.7 µM 1% | [11]; at 11.0 µM 5% | [11]; at 33.0 µM 6% | [11]; at 100.0 µM 8% | [12]; at 1.2 µM 3% | [12]; at 3.7 µM 0% | [12]; at 11.0 µM 8% | [12]; at 33.0 µM 10% | [12]; at 100.0 µM 10% | [13]; at 1.2 µM 13% | [13]; at 3.7 µM 10% | [13]; at 11.0 µM 22% | [13]; at 33.0 µM 26% | [13]; at 100.0 µM 28% | [14]; [17] -10% | [14]; [18] 58% | [15]; at 1.2 µM 11% | [15]; at 3.7 µM 11% | [15]; at 11.0 µM 19% | [15]; at 33.0 µM 9% | [15]; at 100.0 µM 24%
